The source of these data is ChEMBL document CHEMBL3433997, “St. Jude Leishmania screening dataset” (2016).

The test deals with Glucose transporter (Leishmania mexicana) (UniProt O61059). In words: ST_JUDE_LEISH: Cytotoxicity at 2uM final concentration against transgenic Leishmania Mexicana promastigotes LmGT2 that are glucose transport deficient and complemented with the L. Mexicana glucose transporter 2. Activity is measured by DNA content using SYBR green in vitro. Type of test: functional.
Turning to `CC(=O)Oc1ccc(C(=O)Oc2ccccc2C#CC#N)cc1OC(C)=O`, the inhibition was -1.3%.

For the compound `CC(=O)Nc1nc(C(=O)Nc2ccc(-c3ccc(-c4nc5cccc(C)c5[nH]4)cc3)cc2)cs1`, the inhibition stood at 6.38%.

On to `O=C(c1ccc(-c2ccc(-c3nc4cc(C(F)(F)F)ccc4[nH]3)s2)cc1)N1CCN(CCc2ccccc2)CC1`, for which the inhibition was 4.62%. The same measure for `Cc1cc(=O)c(-c2ccc(Oc3ccc(Cl)cc3Cl)cc2)c(C)[nH]1`: 1.9%; for `c1ccc(CN2CCC(NCc3ccc(-c4cncc5ccccc45)cc3)CC2)cc1`: 3.84%.

As for `COc1ccc(NC(=O)NC2CCN(c3ccnc4cc(Cl)ccc34)CC2)cc1`, the inhibition amounted to 0.02%.

On to `CCCCCCSc1nnc(COc2cccc3ccccc23)n1-c1ccc(OC)cc1`, for which the inhibition came out at 10.3%. The same measure for `CC(=O)c1sc2ccccc2c1O`: 1.24%; for `CCCN(CC1CC1)c1ncc(-c2cccc(CNCc3ccccc3O)c2)cn1`: -1.63%; for `CN(C)C=Nc1ccc(OCCCCCCOc2ccc(N=CN(C)C)cc2)cc1`: 2.37%.

As for `Nc1nc(N)c2c(ccc3c2ccn3Cc2ccc(-c3ccccc3)cc2)n1`, the inhibition was 113%. The same measure for `O=C(Nc1cc(C(F)(F)F)cc(C(F)(F)F)c1)c1cc(C(F)(F)F)cc(C(F)(F)F)c1`: 1.06%; for `Cn1cncc1CCCN(Cc1ccc(-c2ccc(C(F)(F)F)cc2)cc1)C(=O)Cn1c(CCc2cccc(F)c2F)cc(=O)c2cccnc21`: 1.5%; for `CCn1ncc(Cl)c1CN(C)S(=O)(=O)c1ccc2ccccc2c1`: 6.31%. To `CC(C)N1CCN(C(CN2CCN(CCCOc3ccccc3-c3ccccc3)CC2)c2ccc(F)cc2)CC1` (stereo not given) belongs 5.95%.

With `COc1ccc(-c2cn3c(C(=O)Nc4ccccc4Cl)c(-c4ccccc4)c4c3n2CCCC4)cc1`, the inhibition is -0.58%.

Consider `NC(=O)C1CCN(Cc2ccc(-c3ccc(-c4nc5cc(F)ccc5[nH]4)cc3)cc2)CC1`, for which the inhibition was 10.8%. The same measure for `CC(C)NCc1ccc(-c2cccc(NC(=O)c3cccc(C#N)c3)c2)cc1`: -2.27%; for `Cc1nc(C)c(CC(=O)Nc2ccc(-c3cccc(-c4nc5cccc(C)c5[nH]4)c3)cc2)s1`: 4.14%. To `COc1ccc(OC)c(-c2ccc(O)c(CNCC(C)c3ccccc3)c2)c1` (stereo not given) belongs -1.24%; to `Oc1ccc(CN2CCC(N3CCN(CCc4ccccc4)CC3)C(O)C2)cc1Cl` (stereo not given), 2.61%; to `CCc1nc2c(cnn2CC)c(NC2CCOCC2)c1CNC(=O)N1CCOCC1`, -0.36%. To `COc1ccc(NC(=O)[C@H](Cc2ccccc2)Nc2cc(C)nc(NCCc3ccccc3)n2)cc1` belongs 5.16%; to `Clc1cc(Cl)c2cc(CN[C@H]3CCC[C@@H]3CNc3nc4ccccc4[nH]3)[nH]c2c1`, 2.36%.

Take `N#Cc1ccc(-c2ccc(C(=O)NCC3CCN(CCN4CCC(c5ccc6c(c5OCC(N)=O)CCCC6)CC4)CC3)cc2)cc1`: the inhibition was 2.54%. To `COc1ccc2c(=NN=CC=Cc3ccccc3)cc(C)[nH]c2c1` belongs 3.21%; to `O=C(NC1CCN(c2ccnc3cc(Cl)ccc23)C1)c1ccc(C(F)(F)F)cc1` (stereo not given), 0.57%.

Turning to `CCc1nc2c(N)nc(N)nc2nc1-c1ccc(OC)cc1`, the inhibition came out at 1.23%. The same measure for `CCCCCCCCCc1c(C)[nH]c2ccccc2c1=O`: 2.28%. The same measure for `CCCN(CC1CC1)c1ncc(-c2ccccc2CNCc2ccccc2O)cn1`: 4.56%; for `Cc1ccccc1C1CCN(C2CCC(NC(=O)/C=C/c3ccc(C(F)(F)F)cc3)CC2)CC1` (stereo not given): 1.85%. The same measure for `COc1cccc(NC(=O)NC2CCN(c3ccnc(Nc4cc(OC)c(OC)c(OC)c4)n3)C2)c1` (stereo not given): 5.86%; for `O=C(NCCN1CCCCC1)c1cccc(Nc2nccc(Nc3ccc(Oc4ccccc4)cc3)n2)c1`: -0.27%. With `Fc1cc(CN2CCCC2)ccc1OCCCN1CCN(c2cccc(Cl)c2Cl)CC1`, the inhibition amounted to 4.5%.

Turning to `CC(C)NCc1ccc(-c2ccc(CN3CCCC(c4ccccc4)C3)cc2)c(C(=O)NCC2CCCCC2)c1` (stereo not given), the inhibition is -6.06%. The same measure for `CC1CN(c2cnn(Cc3ccc(NC(=O)Nc4cccc(C(F)(F)F)c4)cc3)c(=O)c2Cl)CC(C)N1` (stereo not given): -1.12%; for `Cc1ccc(-c2noc(COc3ccccc3C(=O)NC3CCCC3)n2)cc1`: 6.15%. To `CCOc1ccc2c(=NN=Cc3cc(OC)c(OC)c(OC)c3)cc(C)[nH]c2c1` belongs -0.3%; to `COc1cc2c(cc1S(=O)(=O)c1ccc(NC(=O)Nc3ccc(F)cc3)cc1)CCN(C)CC2`, 3.04%; to `O=[N+]([O-])c1cccc(CNCC2CCN(CCc3ccccc3)CC2)c1`, 2.16%.

As usually defined, the inhibition is the change of the read-out against control, counted positive when it falls.
